Measured values as given in the supplement of paper PMC10849652.
Targets with a hit are over-represented here; the source holds about 8,800 in all. About 0.5% of all pairs of compound and target were hits.

Experiments:
Assay in all cases: log2 fold change, soluble protein after heating vs DMSO (PISA); higher = thermal stabilisation; K562 lysate, 10 uM; active = over 0.2 and 3.5 SD of the protein, either way, in both replicates (recomputed)
[1] = compound: CN1CC[C@H](c2c(O)cc(O)c3c(=O)cc(-c4ccccc4Cl)oc23)[C@H](O)C1 [alvocidib]
Summary of the method: (§1)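 Dounce homogenisation of K562 pellets in PBS pH 7.4 with 1 mM MgCl2 produced a crude extract, used at 1 mg/mL protein. Exposure to 10 μM compound lasted 30 min, and aliquots were then heated for 3 min across 48°C-58°C, pooled and brought to 0.5% NP-40 at 4°C. The supernatant after 21,000xg for 90 min was quantified by TMTpro 16plex LC-MS/MS with channel sums equalised. Duplicate values are given as log-two fold change in thermal stability relative to solvent controls.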

[2] = compound: CN1CCc2c(c3ccccc3n2Cc2ccc(C(=O)NO)cc2)C1 [Tubastatin A]
Summary of the method: as §1

[3] = compound: CNC(=O)C1=CC=CC=C1NC2=NC(=NC=C2Cl)NC3=C(C=C(C=C3)N4CCOCC4)OC
Summary of the method: as §1

[4] = compound: CNC(=O)c1ccc(Nc2ncc(C(F)(F)F)c(NCc3nccnc3N(C)S(C)(=O)=O)n2)cc1 [defactinib]
Summary of the method: as §1

[5] = compound: CNc1nc(-c2ccc3c(N)n[nH]c3c2)cc(N2C[C@@H](C(=O)NC3CCCCC3)CC[C@H]2C)n1
Summary of the method: as §1

[6] = compound: COC(=O)N[C@@H](C)CNc1nccc(-c2cn(C(C)C)nc2-c2cc(Cl)cc(NS(C)(=O)=O)c2F)n1 [encorafenib]
Summary of the method: as §1

[7] = compound: COC(=O)[C@H](CCSC)NC(=O)C1=C(C=C(C=C1)NC[C@H](CS)N)C2=CC=CC=C2
Summary of the method: as §1

[8] = compound: COc1cc(Nc2ncc3c(n2)-c2ccc(Cl)cc2C(c2c(F)cccc2OC)=NC3)ccc1C(=O)O [alisertib]
Summary of the method: as §1

[9] = compound: COc1cc2nc(-c3cc(F)ccc3O)nc(N[C@@H]3CNC[C@H]3C(C)(C)O)c2cc1OC
Summary of the method: as §1

[10] = compound: COc1cc2ncnc(Nc3ccc(F)c(Cl)c3)c2cc1OCCCN1CCOCC1 [gefitinib]
Summary of the method: as §1

[11] = compound: CS(=O)(=O)CCNCc1ccc(-c2ccc3ncnc(Nc4ccc(OCc5cccc(F)c5)c(Cl)c4)c3c2)o1 [lapatinib]
Summary of the method: as §1

[12] = compound: CS(=O)(=O)N1CCN(Cc2cc3nc(-c4cccc5[nH]ncc45)nc(N4CCOCC4)c3s2)CC1 [pictilisib]
Summary of the method: as §1

[13] = compound: C[C@@H](Oc1cc(-c2cnn(C3CCNCC3)c2)cnc1N)c1c(Cl)ccc(F)c1Cl [crizotinib]
Summary of the method: as §1

[14] = compound: C[C@H](C1=CC=C(C=C1)C(=O)NC2=C3C=CNC3=NC=C2)N
Summary of the method: as §1

[15] = compound: C[C@H](Nc1ncnc2nc[nH]c12)c1cc2cccc(Cl)c2c(=O)n1-c1ccccc1 [duvelisib]
Summary of the method: as §1

[16] = compound: Cc1cc(Nc2cc(CN3CCOCC3)c3nc(C)c(Cc4ccc(Cl)cc4F)n3n2)n[nH]1 [gandotinib]
Summary of the method: as §1

[17] = compound: Cc1cc(Nc2cc(N3CCN(C)CC3)nc(Sc3ccc(NC(=O)C4CC4)cc3)n2)n[nH]1 [tozasertib]
Summary of the method: as §1

[18] = compound: Cc1ccc(-n2nc(C(C)(C)C)cc2NC(=O)Nc2ccc(OCCN3CCOCC3)c3ccccc23)cc1 [doramapimod]
Summary of the method: as §1

[19] = compound: Cc1ccc(NC(=O)c2ccc(CN3CC[C@H](N(C)C)C3)c(C(F)(F)F)c2)cc1Nc1nccc(-c2cncnc2)n1 [bafetinib]
Summary of the method: as §1

[20] = compound: Cc1cccc(CC(=O)N2CCc3c2ccc(-c2cn(C)c4ncnc(N)c24)c3F)n1
Summary of the method: as §1

Measured: log2 fold change

BUB1B isoform 3 (UniProt O60566)
inactive: [1] -0.032 | [2] -0.122 | [3] 0.018 | [4] -0.012 | [5] 0.018 | [6] 0.033 | [7] 0.018 | [8] 0.002 | [9] 0.011 | [10] -0.005 | [11] 0.009 | [12] -0.038 | [13] -0.059 | [14] 0.007 | [15] 0.024 | [16] -0.04 | [17] -0.01 | [18] 0.019 | [19] -0.029 | [20] 0.035

C12orf45 (UniProt Q8N5I9)
Sequence of UniProt Q8N5I9 (Q8N5I9 whole entry, looked up): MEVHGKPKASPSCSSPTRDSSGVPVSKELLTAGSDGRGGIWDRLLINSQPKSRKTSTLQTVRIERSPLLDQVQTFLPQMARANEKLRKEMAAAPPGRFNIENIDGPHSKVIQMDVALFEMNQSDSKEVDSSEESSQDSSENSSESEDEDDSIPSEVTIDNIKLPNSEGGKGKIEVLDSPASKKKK
active: [14] -0.269
inactive: [1] -0.13 | [2] 0.007 | [3] 0.004 | [4] -0.042 | [5] 0.036 | [6] 0.05 | [7] -0.06 | [8] 0.016 | [9] 0.01 | [10] 0.011 | [11] -0.027 | [12] -0.031 | [13] 0.042 | [15] -0.014 | [16] 0.148 | [17] -0.044 | [18] -0.023 | [19] 0.001 | [20] 0.072

ATP6V0A2 (UniProt Q9Y487)
Sequence of UniProt Q9Y487 (Q9Y487 whole entry, looked up): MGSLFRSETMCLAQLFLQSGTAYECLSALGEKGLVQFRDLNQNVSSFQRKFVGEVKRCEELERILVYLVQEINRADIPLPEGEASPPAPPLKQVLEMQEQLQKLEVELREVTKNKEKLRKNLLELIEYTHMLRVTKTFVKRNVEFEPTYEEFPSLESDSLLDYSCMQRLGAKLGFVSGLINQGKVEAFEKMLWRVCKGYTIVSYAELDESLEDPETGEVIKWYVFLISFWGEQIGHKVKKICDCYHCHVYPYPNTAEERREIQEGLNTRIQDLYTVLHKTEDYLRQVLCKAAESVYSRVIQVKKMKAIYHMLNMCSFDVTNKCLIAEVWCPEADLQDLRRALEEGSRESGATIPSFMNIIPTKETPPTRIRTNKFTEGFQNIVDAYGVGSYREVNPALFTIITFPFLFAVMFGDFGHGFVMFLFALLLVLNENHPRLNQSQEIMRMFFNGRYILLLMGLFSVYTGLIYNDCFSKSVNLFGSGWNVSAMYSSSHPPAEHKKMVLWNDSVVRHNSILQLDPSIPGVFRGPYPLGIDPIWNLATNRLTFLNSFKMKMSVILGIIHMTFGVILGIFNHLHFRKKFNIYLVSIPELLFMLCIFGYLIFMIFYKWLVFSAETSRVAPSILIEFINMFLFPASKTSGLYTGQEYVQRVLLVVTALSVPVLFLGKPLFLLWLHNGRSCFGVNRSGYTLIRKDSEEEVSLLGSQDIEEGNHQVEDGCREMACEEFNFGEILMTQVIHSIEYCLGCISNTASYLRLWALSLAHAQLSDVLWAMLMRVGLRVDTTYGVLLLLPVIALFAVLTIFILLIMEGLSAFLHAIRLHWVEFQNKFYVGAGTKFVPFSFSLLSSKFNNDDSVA
active: [14] -0.227
inactive: [1] -0.129 | [2] 0.091 | [3] 0.022 | [4] 0.008 | [5] 0.001 | [6] 0.03 | [7] -0.027 | [8] 0.015 | [9] 0.048 | [10] 0.036 | [11] -0.07 | [12] -0.047 | [13] -0.016 | [15] 0.026 | [16] 0.108 | [17] 0.004 | [18] 0.023 | [19] -0.046 | [20] 0.13

CAPN15 (UniProt O75808)
Sequence of UniProt O75808 (O75808 whole entry, looked up): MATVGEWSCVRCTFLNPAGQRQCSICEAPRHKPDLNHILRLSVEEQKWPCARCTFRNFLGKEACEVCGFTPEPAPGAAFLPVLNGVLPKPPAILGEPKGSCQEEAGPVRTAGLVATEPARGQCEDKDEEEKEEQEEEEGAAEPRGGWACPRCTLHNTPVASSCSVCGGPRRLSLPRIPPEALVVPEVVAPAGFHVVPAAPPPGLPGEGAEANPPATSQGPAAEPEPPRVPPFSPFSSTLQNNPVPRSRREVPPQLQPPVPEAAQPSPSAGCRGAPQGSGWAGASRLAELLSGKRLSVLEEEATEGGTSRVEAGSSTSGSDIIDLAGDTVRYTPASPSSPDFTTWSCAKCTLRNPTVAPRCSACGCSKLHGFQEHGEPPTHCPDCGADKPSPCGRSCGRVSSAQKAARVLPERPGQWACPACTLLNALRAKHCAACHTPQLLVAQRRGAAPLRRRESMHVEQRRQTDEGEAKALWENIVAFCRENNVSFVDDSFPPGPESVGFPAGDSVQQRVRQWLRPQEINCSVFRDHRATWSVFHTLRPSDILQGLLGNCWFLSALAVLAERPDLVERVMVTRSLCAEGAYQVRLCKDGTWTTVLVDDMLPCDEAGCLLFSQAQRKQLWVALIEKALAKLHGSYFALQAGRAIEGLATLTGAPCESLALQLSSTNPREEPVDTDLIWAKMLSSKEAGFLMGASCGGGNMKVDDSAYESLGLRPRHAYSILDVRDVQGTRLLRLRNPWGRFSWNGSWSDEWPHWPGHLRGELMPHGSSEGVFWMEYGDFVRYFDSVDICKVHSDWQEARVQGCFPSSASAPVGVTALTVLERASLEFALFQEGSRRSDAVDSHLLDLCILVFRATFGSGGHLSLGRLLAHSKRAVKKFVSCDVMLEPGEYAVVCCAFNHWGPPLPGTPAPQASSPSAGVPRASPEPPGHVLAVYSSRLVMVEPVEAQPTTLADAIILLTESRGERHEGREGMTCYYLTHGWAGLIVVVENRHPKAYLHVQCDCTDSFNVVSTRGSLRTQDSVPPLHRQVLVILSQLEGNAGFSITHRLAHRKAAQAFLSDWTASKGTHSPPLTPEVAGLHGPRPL
inactive: [1] -0.01 | [2] -0.043 | [3] 0.001 | [4] -0.014 | [5] 0.19 | [6] -0.029 | [7] 0.03 | [8] -0.03 | [9] 0.024 | [10] -0.024 | [11] 0.063 | [12] -0.046 | [13] -0.047 | [14] 0.004 | [15] -0.022 | [16] -0.033 | [17] 0.042 | [18] 0.106 | [19] -0.003 | [20] -0.01

CDK11B (UniProt P21127)
Sequence of UniProt P21127 (P21127 whole entry, looked up): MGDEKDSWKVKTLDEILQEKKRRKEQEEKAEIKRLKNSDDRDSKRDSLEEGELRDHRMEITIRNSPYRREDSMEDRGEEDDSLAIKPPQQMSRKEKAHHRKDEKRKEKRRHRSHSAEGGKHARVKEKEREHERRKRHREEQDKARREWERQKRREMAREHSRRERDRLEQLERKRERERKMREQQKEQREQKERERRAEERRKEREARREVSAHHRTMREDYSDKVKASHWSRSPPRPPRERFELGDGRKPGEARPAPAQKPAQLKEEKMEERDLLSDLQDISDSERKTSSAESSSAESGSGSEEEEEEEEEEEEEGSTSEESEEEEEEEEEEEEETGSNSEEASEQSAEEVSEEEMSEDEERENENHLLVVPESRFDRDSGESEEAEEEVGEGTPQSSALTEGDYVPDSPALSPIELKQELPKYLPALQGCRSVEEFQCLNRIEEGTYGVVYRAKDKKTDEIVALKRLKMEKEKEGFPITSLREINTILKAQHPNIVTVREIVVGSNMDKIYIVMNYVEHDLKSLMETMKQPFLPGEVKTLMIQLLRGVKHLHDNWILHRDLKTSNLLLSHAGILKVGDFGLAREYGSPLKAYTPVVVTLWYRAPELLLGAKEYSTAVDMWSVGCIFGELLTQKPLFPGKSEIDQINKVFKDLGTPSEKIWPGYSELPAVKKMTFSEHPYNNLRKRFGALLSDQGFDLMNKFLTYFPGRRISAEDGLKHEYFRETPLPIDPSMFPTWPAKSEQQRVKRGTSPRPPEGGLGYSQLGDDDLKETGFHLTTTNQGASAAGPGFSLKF
active: [1] 0.273 | [13] 0.461 | [16] 0.399
inactive: [2] -0.081 | [3] 0.012 | [4] -0.013 | [5] 0.019 | [6] -0.012 | [7] 0.108 | [8] 0.012 | [9] -0.036 | [10] -0.016 | [11] -0.017 | [12] -0.006 | [14] -0.012 | [15] 0 | [17] 0.02 | [18] 0.031 | [19] -0.042 | [20] 0.007

CARNMT1 (UniProt Q8N4J0)
Sequence of UniProt Q8N4J0 (Q8N4J0 whole entry, looked up): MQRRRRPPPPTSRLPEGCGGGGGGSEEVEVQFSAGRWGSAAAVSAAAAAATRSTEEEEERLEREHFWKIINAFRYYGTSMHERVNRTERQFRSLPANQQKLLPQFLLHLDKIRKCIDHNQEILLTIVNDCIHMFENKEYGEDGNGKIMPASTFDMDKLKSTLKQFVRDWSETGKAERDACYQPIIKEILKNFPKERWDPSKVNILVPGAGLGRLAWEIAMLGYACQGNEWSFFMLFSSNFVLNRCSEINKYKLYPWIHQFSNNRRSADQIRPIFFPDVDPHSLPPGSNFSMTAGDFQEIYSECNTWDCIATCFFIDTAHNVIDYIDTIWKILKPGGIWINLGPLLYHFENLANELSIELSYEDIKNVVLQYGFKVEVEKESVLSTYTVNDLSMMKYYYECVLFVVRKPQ
inactive: [1] -0.167 | [2] 0.045 | [3] -0.021 | [4] -0.03 | [5] -0.021 | [6] 0.051 | [7] 0.015 | [8] -0.022 | [9] 0.026 | [10] 0.009 | [11] 0.01 | [12] -0.029 | [13] -0.131 | [15] 0.018 | [16] 0.038 | [17] -0.04 | [18] 0.01 | [19] -0.078 | [20] 0.181
active: [14] -0.354

C18orf25 (UniProt Q96B23)
inactive: [1] -0.014 | [2] 0.123 | [3] 0.034 | [4] 0.084 | [5] 0.041 | [6] -0.005 | [7] -0.067 | [8] 0.019 | [9] -0.027 | [10] 0.029 | [11] 0.017 | [12] -0.003 | [13] -0.049 | [14] 0.022 | [15] -0.046 | [16] 0.019 | [17] -0.029 | [18] 0.019 | [19] -0.023 | [20] -0.098

C3 (UniProt P01024)
Sequence of UniProt P01024 (P01024 whole entry, looked up): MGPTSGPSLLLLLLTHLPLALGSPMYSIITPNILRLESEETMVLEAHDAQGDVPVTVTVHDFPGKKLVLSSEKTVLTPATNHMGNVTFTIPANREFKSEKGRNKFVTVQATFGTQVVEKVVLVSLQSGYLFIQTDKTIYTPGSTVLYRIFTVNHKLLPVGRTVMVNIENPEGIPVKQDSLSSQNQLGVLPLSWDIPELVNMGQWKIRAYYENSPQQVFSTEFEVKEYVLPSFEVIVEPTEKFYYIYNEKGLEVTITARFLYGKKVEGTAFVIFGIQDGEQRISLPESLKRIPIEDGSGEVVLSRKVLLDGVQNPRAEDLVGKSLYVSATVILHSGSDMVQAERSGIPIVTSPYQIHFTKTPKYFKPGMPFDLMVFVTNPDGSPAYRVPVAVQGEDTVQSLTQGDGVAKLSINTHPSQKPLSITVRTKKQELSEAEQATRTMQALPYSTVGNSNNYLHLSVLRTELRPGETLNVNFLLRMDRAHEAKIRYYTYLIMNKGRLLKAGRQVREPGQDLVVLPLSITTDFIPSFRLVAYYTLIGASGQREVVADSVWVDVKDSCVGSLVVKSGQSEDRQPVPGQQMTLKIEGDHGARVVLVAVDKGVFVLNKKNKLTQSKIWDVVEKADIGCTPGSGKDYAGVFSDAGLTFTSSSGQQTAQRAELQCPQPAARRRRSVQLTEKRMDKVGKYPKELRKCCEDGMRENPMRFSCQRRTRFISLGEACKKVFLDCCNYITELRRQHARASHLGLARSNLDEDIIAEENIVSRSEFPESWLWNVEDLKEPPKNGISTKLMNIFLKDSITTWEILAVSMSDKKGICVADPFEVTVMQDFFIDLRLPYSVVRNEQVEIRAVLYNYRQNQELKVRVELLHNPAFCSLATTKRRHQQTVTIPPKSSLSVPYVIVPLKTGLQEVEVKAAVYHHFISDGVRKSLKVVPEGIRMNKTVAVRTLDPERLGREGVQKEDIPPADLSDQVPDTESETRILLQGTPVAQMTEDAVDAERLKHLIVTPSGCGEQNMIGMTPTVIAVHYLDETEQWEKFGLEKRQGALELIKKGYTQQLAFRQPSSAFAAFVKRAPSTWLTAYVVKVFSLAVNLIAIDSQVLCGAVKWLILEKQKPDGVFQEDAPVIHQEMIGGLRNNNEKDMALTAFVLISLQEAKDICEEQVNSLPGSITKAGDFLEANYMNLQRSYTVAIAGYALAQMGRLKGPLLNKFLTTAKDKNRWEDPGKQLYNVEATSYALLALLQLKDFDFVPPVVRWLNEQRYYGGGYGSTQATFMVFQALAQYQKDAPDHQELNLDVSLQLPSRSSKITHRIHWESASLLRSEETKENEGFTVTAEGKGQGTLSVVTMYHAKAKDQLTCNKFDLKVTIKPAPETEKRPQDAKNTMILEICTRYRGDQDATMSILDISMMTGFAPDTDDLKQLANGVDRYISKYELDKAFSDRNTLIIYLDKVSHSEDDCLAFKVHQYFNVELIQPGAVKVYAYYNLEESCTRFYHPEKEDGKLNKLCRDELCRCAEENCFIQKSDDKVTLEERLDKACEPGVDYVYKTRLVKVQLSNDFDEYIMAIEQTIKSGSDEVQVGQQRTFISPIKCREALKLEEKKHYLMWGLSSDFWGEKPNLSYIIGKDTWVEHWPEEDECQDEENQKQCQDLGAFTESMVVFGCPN
inactive: [1] -0.027 | [2] 0.051 | [3] 0.041 | [4] 0.01 | [5] 0.008 | [6] 0 | [7] 0.054 | [8] -0.031 | [9] -0.005 | [10] 0.05 | [11] 0.011 | [12] -0.01 | [13] 0.042 | [14] -0.095 | [15] -0.073 | [16] 0.044 | [17] 0.068 | [18] -0.006 | [19] 0.019 | [20] 0.019
